aSyn 5UTR act = Activators via SNCA 5'UTR binding, MLPCN; alpha-synuclein 5'UTR reporter, activators screen; activity score, % (tested at 7.5 µM), hits read low; 7.1% of 300,000 active; AID 1814, 2009; in the data active = activity score below about -60%
Large screens that a line does not name were inactive. The list is a sample of the results.

COc1ccc(C(=O)CN2C(=O)c3ccccc3S2(=O)=O)cc1	none
CCOC(=O)c1sc(NC(=O)c2cccnc2)nc1C	aSyn 5UTR act -99.7
S=C(c1ccc(-c2cccc(Cl)c2)o1)N1CCCCC1	aSyn 5UTR act -111
Cc1ccc(C)n1-c1cccc(NC(=O)c2ccccc2)c1	aSyn 5UTR act -72.7
O=C(COc1ccc2c(c1)CCC2)N1CCc2ccccc21	aSyn 5UTR act -123
CN(C)/N=C/C=C1\CC/C(=C\c2ccc(Br)cc2)C1=O	aSyn 5UTR act -84
C/C(=N\NC(=O)c1cccs1)C(C)(C)C	aSyn 5UTR act -94
COc1ccc(OCc2cc(C(=O)NCC3CCCCO3)no2)c(Cl)c1 (stereo not given)	aSyn 5UTR act -152.4
CCCOc1ccc(N2C(=O)CC(SCCN)C2=O)cc1 (stereo not given)	aSyn 5UTR act -71
O=C(c1cnn(-c2ccccc2)c1)c1cc(F)ccc1O	aSyn 5UTR act -163
CC(C)(C)c1ccc(Oc2ccc(N)cn2)cc1	none
Cc1csc(NC(=O)c2nn(C)c(C)c2[N+](=O)[O-])n1	aSyn 5UTR act -123
COc1ccc(NC(=O)OC(C)C)cc1	aSyn 5UTR act -70
COC(=O)c1ccccc1NC(=O)c1cc2ccccc2o1	aSyn 5UTR act -79
COc1ccccc1/C=C/C=N/NC(=O)c1cnccn1	aSyn 5UTR act -69
CN1CCN(C(=S)c2ccc(-c3cccc([N+](=O)[O-])c3)o2)CC1	aSyn 5UTR act -171
Cc1nc2ccccc2n1/N=C/c1ccc([N+](=O)[O-])o1	aSyn 5UTR act -172
Cc1ccccc1Nc1cc(C)c2c(O)cccc2n1	aSyn 5UTR act -105.0
Oc1oc(-c2ccccc2)nc1/C=N/c1ccccn1	aSyn 5UTR act -86
COc1ccc(NC(=O)Nc2ccc3nonc3c2)cc1	aSyn 5UTR act -150
Cc1ccnc(NC(=O)c2ccc(Cl)s2)c1	aSyn 5UTR act -104
COc1ccc(/C=N/NC(=O)c2cc3c(OC)ccc(OC)c3[nH]2)cc1O	none
CC(C)Oc1ccc(Nc2ncnc3ccccc23)cc1	aSyn 5UTR act -136
Cc1ccc(S(=O)(=O)c2ccc([N+](=O)[O-])cn2)cc1	aSyn 5UTR act -73
COc1cccc(/C=N/Nc2ncnc(Cl)c2N)c1O	none
COc1cccc(Nc2ncnc3c2cnn3-c2cccc(C)c2)c1	aSyn 5UTR act -137
CCC(C)[C@H](NC(=O)[C@@H]1Cc2ccccc2CN1)C(=O)Nc1ccc2c(c1)OCO2 (stereo not given in full)	aSyn 5UTR act -101
CNc1nc(-c2ccc3c(c2)CCN3C(=O)c2cccc(F)c2)cs1	aSyn 5UTR act -427
CCc1ccc(NC(=O)c2noc3c2CCCCC3)cc1	aSyn 5UTR act -182.4
Cc1ccc(CSc2ncnc3c2cnn3-c2ccc(C)cc2)cc1	aSyn 5UTR act -93
COc1ccccc1NC(=O)N(Cc1ccco1)Cc1cc2ccc(C)c(C)c2[nH]c1=O	none
CN(C)S(=O)(=O)c1cc(NC(=O)c2cc(=O)c3ccccc3o2)ccc1Cl	aSyn 5UTR act -66
O=C(NCCC1=CCCCC1)Nc1ccc2nsnc2c1	aSyn 5UTR act -110
Cc1ccnc(NC(=S)NC(=O)/C=C/c2ccco2)c1	aSyn 5UTR act -334
Cc1cccc(NC(=O)c2ccc(C(=O)c3ccccc3)cc2)n1	aSyn 5UTR act -102
O=C(OCCc1ccccc1)c1cc(O)c(O)c(O)c1	aSyn 5UTR act -105
Cc1ccc(NC(=O)C(=S)NCc2ccco2)cc1	aSyn 5UTR act -134.7
Cc1ccc(N2CS(=O)(=O)/C(=C/N(C)C)C2=O)cc1	aSyn 5UTR act -108
CC(=O)Nc1cccc(/C(C)=N/Nc2nc3ccccc3s2)c1	aSyn 5UTR act -224
CCOC(=O)c1cccc(NC(=O)c2ccc(NC(=O)c3ccco3)cc2)c1	aSyn 5UTR act -67
Cc1cc(/C=N/Nc2ncnc(N)c2[N+](=O)[O-])c(C)n1-c1ccccc1	none
CC(C)CC[n+]1ccccc1/C=C/c1ccc(N(C)C)cc1	none
O=[N+]([O-])c1c(Nc2ccccc2O)cc(N2CCOCC2)c2nonc12	none
CC(/C=N/Nc1nnc2c(n1)[nH]c1ccccc12)=C\c1ccco1	aSyn 5UTR act -165
O=C(Nc1ncccc1O)c1ccc(Oc2ccccc2)cc1	aSyn 5UTR act -198.3
CC(C)(C)c1nnc(NC(=S)Nc2ccccc2)s1	aSyn 5UTR act -166.9
Nc1cc(C(F)(F)F)ccc1C(=O)O	aSyn 5UTR act -62.3
O=[N+]([O-])c1ccccc1N/N=C/c1c[nH]c2ccccc12	aSyn 5UTR act -105
Cc1ccccc1NC(=O)C(=O)c1cn(C)c2ccccc12	aSyn 5UTR act -132.7
Cc1ccc(/C=C/c2nnc(-c3ccccc3)o2)cc1	aSyn 5UTR act -109
Cc1ccc2c(CN(C)Cc3cccc(F)c3)cc(=O)oc2c1	aSyn 5UTR act -124
Cc1ccc(NC(=S)N2CCn3cccc3C2c2cccnc2)cc1 (stereo not given)	aSyn 5UTR act -93.3
COc1ccc(S(=O)(=O)Nc2ccccc2OC)cc1NC(=O)c1cc2ccccc2oc1=O	aSyn 5UTR act -159
Clc1ccc(Cc2noc(-c3cccs3)n2)cc1	aSyn 5UTR act -132.1
CCCC(=O)c1ccc(N2CCCCCC2)c(F)c1	aSyn 5UTR act -137.5
CN(C)/C=C/C(=O)c1cnc(-c2ccc(Cl)cc2)s1	aSyn 5UTR act -90
CCOC(=O)N/N=C/c1cc(C)n(-c2ccccc2)c1C	aSyn 5UTR act -75
C/C(=N\Nc1nc2ccc(Cl)cc2o1)c1ccccc1	aSyn 5UTR act -66
Cc1ccc(O)c(NC(=S)NC(=O)/C=C/c2ccco2)c1	aSyn 5UTR act -170
Cc1ccc(C(=O)CCC(=O)Nc2ncccc2O)cc1	aSyn 5UTR act -70.4
COc1ccc(C(CC(=O)c2ccc(O)cc2)S(=O)(=O)c2ccc(C)cc2)cc1 (stereo not given)	aSyn 5UTR act -250
C/C(=N\NC(=O)c1ccn(C)n1)c1ccc(NC(=O)c2cccc(F)c2)cc1	aSyn 5UTR act -86
Cc1ccc(C(=O)/C=C/Nc2ccc3c(c2)OCO3)cc1	aSyn 5UTR act -182
COc1ccc(NC(=O)c2csc(Cc3ccccc3)n2)cc1	aSyn 5UTR act -109.8
Cc1ccc(-c2csc(NC(=O)c3cccc(C)c3)c2C(=O)O)cc1	aSyn 5UTR act -71
CCc1ccc(OCCCCCn2ccnc2)cc1	aSyn 5UTR act -66
COc1ccc2oc(=N)c(C(=O)Nc3ccccc3Cl)cc2c1	aSyn 5UTR act -209
O=c1[nH]c(/C=C/c2cccc3ccccc23)nc2ccccc12	aSyn 5UTR act -104
O=C(O)c1cccc(-c2nnn(Cc3ccccc3)n2)c1	aSyn 5UTR act -85
Cc1ccc(Nc2nc(CSc3nnnn3C)cs2)cc1	aSyn 5UTR act -103
COc1ccc(-c2csc(Nc3ncccc3C)n2)cc1	aSyn 5UTR act -118
COc1ccc(C(=O)c2cnc(/N=C/N(C)C)s2)cc1	aSyn 5UTR act -92.8
Cc1ccccc1/C=N/NC(=O)c1sccc1C	aSyn 5UTR act -176.5
Cn1cnc2cc(NC(=O)COc3ccccc3)ccc21	aSyn 5UTR act -117
Cc1ccc2c(C)c(C(=O)N3CCN(Cc4ccc5c(c4)OCO5)CC3)oc2c1C	aSyn 5UTR act -63
O=C(c1cnn(-c2ccccc2)c1)c1ccccc1O	aSyn 5UTR act -106
Cc1ccc2nc(N/C(=N/S(=O)(=O)c3ccc(F)cc3)c3ccccc3)sc2c1	aSyn 5UTR act -107
CC(C)(C)c1ccc(C(=O)Nc2cccc3c(=O)[nH][nH]c(=O)c23)cc1	aSyn 5UTR act -68
c1ccc(-c2nnc(-c3ccncc3)nc2-c2ccccc2)cc1	aSyn 5UTR act -105.1
CCc1cc(C(=O)Nc2ccc(C)cc2Br)cs1	aSyn 5UTR act -255
CC(C)OC(=O)CSc1nc(N)c(C#N)cc1C#N	aSyn 5UTR act -118
Cc1cccc(OCc2cc(-c3ccccc3)no2)c1C	aSyn 5UTR act -112
